The values below come from PubChem BioAssay (Tox21).

Records with an inconclusive call do not appear. Active and inactive are the calls of the source. The call rests on the fitted dose curve; in most records, active means well fitted cell-killing curve with a large enough effect in the repeat runs; inconclusive means weak or mixed curves, or effect the other way; inactive means flat fitted curve, though single readings scatter.

A short description of test [1]: cAMP Responsive Elements (CRE) small molecule antagonists, cell-based qHTS assay: qHTS cell viability counter screen (AID 2060913). Further: nearly all actives have a fitted effect of over 40% in size. Summed up: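 CRE-bla HEK293T cells were seeded in assay medium with 10% dialyzed FBS, incubated 18 hrs at 37 C, then exposed to compounds plus 0.25 uM final NKH477 for 3 hrs. Viability was read by CellTiter-Glo luminescence after 30 min, in the same wells.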
For orientation: qHTS replaces the single test concentration by a dilution series.

Test [2] can be described thus: cAMP Responsive Elements (CRE) small molecule agonists, cell-based qHTS assay: qHTS cell viability counter screen (AID 2060914).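 Further: viability read after 3 h of compound exposure; nearly all actives have a fitted effect of over 50% in size.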 Summed up: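 CRE-bla HEK 293T cells, plated 18 h at 37 °C, were exposed to compounds for 3 h at 37 °C/5% CO2. Viability was then measured in the same wells by CellTiter-Glo luminescence after 30 min at room temperature.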
Potency means the concentration at half of the fitted maximal effect.

Take `CNC(=O)Oc1ccccc1OC(C)C`: the Potency result in test [1] and in test [2] was “inactive” throughout.
As to `BrCC(Br)c1ccccc1` (stereo not drawn), the Potency entry in test [1] and in test [2] was “inactive” each time.
Turning to `Cn1cc(C2=C(c3cn(C4CCN(Cc5ccccn5)CC4)c4ccccc34)C(=O)NC2=O)c2ccccc21`, the Potency entry in test [1] and in test [2] was “inactive” in each case.
For the compound `CN(C)C(=S)S`, the Potency entry in test [1] and in test [2] was “inactive” throughout.
Consider `NC1(c2ccccc2)CCCCC1`, for which the Potency result in test [1] and in test [2] was “inactive” throughout.
In the case of `CC(C)OC(=S)S`, the Potency entry in test [1] and in test [2] was “inactive” in each case.
With `[P]#[In]`, the Potency entry in test [1] and in test [2] was “inactive” each time.
Turning to `CCN(CC)CCO`, the Potency entry in test [1] and in test [2] was “inactive” each time.
With `CCCSP(=O)(OCC)Oc1ccc(Br)cc1Cl` (stereo not drawn), the Potency entry in test [1] and in test [2] was “inactive” in each case.
Turning to `CC#Cc1cc(C)nc(Nc2ccccc2)n1`, the Potency result in test [1] and in test [2] was “inactive” throughout.
Regarding `C[N+](C)(C)CC1CO1` (stereo not drawn), the Potency entry in test [1] and in test [2] was “inactive” in each case.
For `CCCN1CCC[C@@H]2Cc3[nH]ncc3C[C@H]21`, the Potency entry in test [1] and in test [2] was “inactive” throughout.
With `ClC(Cl)c1ccccc1`, the Potency entry in test [1] and in test [2] was “inactive” each time.
Regarding `CCCC[n+]1ccccc1C`, the Potency entry in test [1] and in test [2] was “inactive” throughout.
As for `Oc1c(Br)cc(Br)cc1Br`, the Potency entry in test [1] and in test [2] was “inactive” in each case.
For the compound `CC(C)(OOC(C)(C)c1ccccc1)c1ccccc1`, the Potency entry in test [1] and in test [2] was “inactive” throughout.
With `Nc1ccccc1`, the Potency result in test [1] and in test [2] was “inactive” each time.
For `CS(=O)(=O)NC(=O)c1cc(Oc2ccc(C(F)(F)F)cc2Cl)ccc1[N+](=O)[O-]`, the Potency entry in test [1] and in test [2] was “inactive” throughout.
With `CCC(=O)C(CC(C)N(C)C)(c1ccccc1)c1ccccc1` (stereo not drawn), the Potency entry in test [1] and in test [2] was “inactive” in each case.
In the case of `CCOP(=O)(OCC)SCCSCC`, the Potency entry in test [1] and in test [2] was “inactive” in each case.
On to `Cn1c(CCCC(=O)O)nc2cc(N(CCCl)CCCl)ccc21`, for which the Potency entry in test [1] and in test [2] was “inactive” each time.
Take `Cn1cc(-c2ccccc2)c(=O)c(-c2cccc(C(F)(F)F)c2)c1`: the Potency result in test [1] and in test [2] was “inactive” in each case.
Consider `COP(=O)(OC)OC=C(Cl)Cl`, for which the Potency entry in test [1] and in test [2] was “inactive” in each case.
As to `COc1ccc(-c2ccccc2)cc1NNC(=O)OC(C)C`, the Potency entry in test [1] and in test [2] was “inactive” each time.
As to `CC(C)CC(C)N` (stereo not drawn), the Potency entry in test [1] and in test [2] was “inactive” each time.
For `CC(C)(c1ccc(OCC2CO2)cc1)c1ccc(OCC2CO2)cc1` (stereo not drawn), the Potency entry in test [1] and in test [2] was “inactive” throughout.
On to `O=[Se]=O`, for which the Potency was 30.4 µM (active) in test [1] and 17.1 µM (active) in test [2].
For the compound `CCCCCCCCOC(=O)c1ccccc1C(=O)OCCCCCCCC`, the Potency result in test [1] and in test [2] was “inactive” each time.
For the compound `Cc1cnc[nH]1`, the Potency result in test [1] and in test [2] was “inactive” in each case.
On to `Oc1ccc(Cl)cc1`, for which the Potency result in test [1] and in test [2] was “inactive” each time.
Consider `CCOP(=S)(OCC)Oc1cnc2ccccc2n1`, for which the Potency entry in test [1] and in test [2] was “inactive” throughout.
For the compound `CN(C)C(=O)Cl`, the Potency entry in test [1] and in test [2] was “inactive” in each case.
Consider `Clc1ccccc1-c1nnc(-c2ccccc2Cl)nn1`, for which the Potency result in test [1] and in test [2] was “inactive” each time.
As for `C[N+]1(CCC(C(N)=O)(c2ccccc2)c2ccccc2)CCCCC1`, the Potency result in test [1] and in test [2] was “inactive” throughout.
`COC(=O)Nc1cccc(OC(=O)Nc2cccc(C)c2)c1`: the Potency entry in test [1] and in test [2] was “inactive” in each case.
Turning to `CC(C)O.CC(C)O.OCCN(CCO)CCO.OCCN(CCO)CCO.[Ti]`, the Potency result in test [1] and in test [2] was “inactive” in each case.
On to `CC[C@H](N)c1ccccc1`, for which the Potency entry in test [1] and in test [2] was “inactive” throughout.
Take `Nc1ccccc1C(=O)O`: the Potency entry in test [1] and in test [2] was “inactive” in each case.
For the compound `O=C(Oc1ccc(Br)cc1)N1CCN2CCC1CC2`, the Potency entry in test [1] and in test [2] was “inactive” each time.
Turning to `Nc1ccc(-c2ccc(N)c(N)c2)cc1N`, the Potency entry in test [1] and in test [2] was “inactive” throughout.
With `c1ccc(NNc2ccccc2)cc1`, the Potency result in test [1] and in test [2] was “inactive” throughout.
In the case of `O=[N+]([O-])O[C@H]1CO[C@H]2[C@@H]1OC[C@H]2O[N+](=O)[O-]`, the Potency result in test [1] and in test [2] was “inactive” each time.
For `CNC(=O)Oc1cccc2c1OC(C)(C)C2`, the Potency entry in test [1] and in test [2] was “inactive” each time.
In the case of `CCCCn1cc[n+](C)c1`, the Potency entry in test [1] and in test [2] was “inactive” in each case.
`CC(C)OC(=O)Nc1ccccc1`: the Potency result in test [1] and in test [2] was “inactive” throughout.
Regarding `CN(C)C(=O)Oc1cc(OC(=O)N(C)C)cc(C(O)CNC(C)(C)C)c1` (stereo not drawn), the Potency result in test [1] and in test [2] was “inactive” in each case.
Regarding `C=CC(=O)OCC(CC)CCCC` (stereo not drawn), the Potency result in test [1] and in test [2] was “inactive” in each case.
With `C=C(C)C(=O)OCCCCOC(=O)C(=C)C`, the Potency result in test [1] and in test [2] was “inactive” in each case.
For `CCNc1nc(NC(C)C(C)C)nc(SC)n1` (stereo not drawn), the Potency entry in test [1] and in test [2] was “inactive” in each case.
As for `CC(C)NC(C)C`, the Potency entry in test [1] and in test [2] was “inactive” throughout.
On to `c1ccc(Nc2ccc3ccccc3c2)cc1`, for which the Potency result in test [1] and in test [2] was “inactive” in each case.
Consider `CCN(C)N=O`, for which the Potency entry in test [1] and in test [2] was “inactive” in each case.
With `Cc1cc(C(F)(C(F)(F)F)C(F)(F)F)ccc1NC(=O)c1cccc(I)c1C(=O)NC(C)(C)CS(C)(=O)=O`, the Potency entry in test [1] and in test [2] was “inactive” in each case.
`COc1ccc(C(O)(c2cncnc2)C2CC2)cc1` (stereo not drawn): the Potency entry in test [1] and in test [2] was “inactive” throughout.
On to `CC[C@H](O)C(C[C@H](C)N(C)C)(c1ccccc1)c1ccccc1`, for which the Potency entry in test [1] and in test [2] was “inactive” each time.
Turning to `Cc1cccc(Cc2cnc[nH]2)c1C`, the Potency result in test [1] and in test [2] was “inactive” each time.
In the case of `CCC(C)Cl` (stereo not drawn), the Potency result in test [1] and in test [2] was “inactive” in each case.
Turning to `CCOP(=O)(N=C1SCCS1)OCC`, the Potency entry in test [1] and in test [2] was “inactive” throughout.
Turning to `ClCC(Cl)(Cl)Cl`, the Potency entry in test [1] and in test [2] was “inactive” in each case.
